The results in this text go back to ChEMBL document CHEMBL2218924, “A broad activity screen in support of a chemogenomic map for kinase signalling research and drug discovery” (Biochem J, 2013).

Experiment [1] concerns the target T1, Ephrin type-A receptor 3 (Homo sapiens) (UniProt P29320).
T1 sequence (whole entry): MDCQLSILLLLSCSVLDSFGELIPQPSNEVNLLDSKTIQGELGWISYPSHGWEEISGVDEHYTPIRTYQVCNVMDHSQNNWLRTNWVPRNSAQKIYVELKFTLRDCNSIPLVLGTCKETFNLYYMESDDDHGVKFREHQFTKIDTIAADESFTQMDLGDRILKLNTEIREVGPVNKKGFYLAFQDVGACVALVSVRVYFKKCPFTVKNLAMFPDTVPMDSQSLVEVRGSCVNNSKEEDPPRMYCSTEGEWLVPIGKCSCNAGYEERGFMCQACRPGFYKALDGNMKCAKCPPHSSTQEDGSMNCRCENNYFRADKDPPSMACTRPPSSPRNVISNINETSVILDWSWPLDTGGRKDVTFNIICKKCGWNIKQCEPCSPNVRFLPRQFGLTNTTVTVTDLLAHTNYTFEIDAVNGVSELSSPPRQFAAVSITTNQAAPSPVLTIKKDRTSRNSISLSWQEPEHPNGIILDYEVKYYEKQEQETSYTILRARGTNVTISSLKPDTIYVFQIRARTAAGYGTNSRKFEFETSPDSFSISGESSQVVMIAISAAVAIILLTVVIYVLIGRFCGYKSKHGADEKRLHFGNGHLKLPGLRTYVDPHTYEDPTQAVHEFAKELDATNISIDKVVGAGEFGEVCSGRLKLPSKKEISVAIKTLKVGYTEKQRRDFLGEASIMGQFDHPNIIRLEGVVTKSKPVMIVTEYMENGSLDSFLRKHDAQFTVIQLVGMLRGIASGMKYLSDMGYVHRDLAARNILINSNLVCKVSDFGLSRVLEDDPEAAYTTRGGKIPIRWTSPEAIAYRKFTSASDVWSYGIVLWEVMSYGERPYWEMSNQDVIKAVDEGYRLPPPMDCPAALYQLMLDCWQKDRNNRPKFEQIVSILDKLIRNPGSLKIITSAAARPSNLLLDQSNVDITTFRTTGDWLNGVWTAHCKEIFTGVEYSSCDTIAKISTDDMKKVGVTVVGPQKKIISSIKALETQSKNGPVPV
The following applies: at 10 µM.

For experiment [2], the target named is Ephrin type-A receptor 5 (Homo sapiens) (UniProt P54756). Conditions: at 1 µM.
Chain of Ephrin type-A receptor 5 (Homo sapiens) (P54756 whole entry): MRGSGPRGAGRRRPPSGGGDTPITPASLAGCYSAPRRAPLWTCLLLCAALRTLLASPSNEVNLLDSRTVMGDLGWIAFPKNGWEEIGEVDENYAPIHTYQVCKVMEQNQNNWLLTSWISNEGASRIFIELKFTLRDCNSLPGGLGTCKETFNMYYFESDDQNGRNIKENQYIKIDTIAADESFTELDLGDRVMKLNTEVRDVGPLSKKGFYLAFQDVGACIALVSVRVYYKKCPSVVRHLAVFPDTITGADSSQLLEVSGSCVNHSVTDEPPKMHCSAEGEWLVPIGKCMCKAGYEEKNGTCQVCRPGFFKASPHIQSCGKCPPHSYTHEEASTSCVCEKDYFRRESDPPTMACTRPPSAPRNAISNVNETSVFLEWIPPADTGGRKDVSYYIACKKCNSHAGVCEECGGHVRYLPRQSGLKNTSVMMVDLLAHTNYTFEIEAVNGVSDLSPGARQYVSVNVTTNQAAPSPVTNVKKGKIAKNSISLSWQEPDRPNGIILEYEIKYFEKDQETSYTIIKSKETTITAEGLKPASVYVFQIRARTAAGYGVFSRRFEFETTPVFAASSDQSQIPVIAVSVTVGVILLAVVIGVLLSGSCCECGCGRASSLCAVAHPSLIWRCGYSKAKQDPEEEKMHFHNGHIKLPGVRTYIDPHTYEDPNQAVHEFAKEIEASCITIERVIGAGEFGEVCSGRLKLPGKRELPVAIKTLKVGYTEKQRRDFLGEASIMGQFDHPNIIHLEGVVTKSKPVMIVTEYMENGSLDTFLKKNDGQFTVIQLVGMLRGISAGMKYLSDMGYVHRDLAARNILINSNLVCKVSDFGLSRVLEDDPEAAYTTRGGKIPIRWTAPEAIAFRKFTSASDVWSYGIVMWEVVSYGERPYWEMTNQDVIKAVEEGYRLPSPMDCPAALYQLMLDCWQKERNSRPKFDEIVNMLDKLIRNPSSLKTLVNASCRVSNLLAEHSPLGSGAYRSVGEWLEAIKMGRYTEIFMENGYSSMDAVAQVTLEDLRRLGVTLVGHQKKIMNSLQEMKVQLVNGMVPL
For experiment [3] the target is unchanged. Conditions: at 10 µM.
In experiment [4] the target is Ephrin type-A receptor 7 (Homo sapiens) (UniProt Q15375). Conditions: at 1 µM.
Chain of Ephrin type-A receptor 7 (Homo sapiens) (Q15375 28-998 limits assumed): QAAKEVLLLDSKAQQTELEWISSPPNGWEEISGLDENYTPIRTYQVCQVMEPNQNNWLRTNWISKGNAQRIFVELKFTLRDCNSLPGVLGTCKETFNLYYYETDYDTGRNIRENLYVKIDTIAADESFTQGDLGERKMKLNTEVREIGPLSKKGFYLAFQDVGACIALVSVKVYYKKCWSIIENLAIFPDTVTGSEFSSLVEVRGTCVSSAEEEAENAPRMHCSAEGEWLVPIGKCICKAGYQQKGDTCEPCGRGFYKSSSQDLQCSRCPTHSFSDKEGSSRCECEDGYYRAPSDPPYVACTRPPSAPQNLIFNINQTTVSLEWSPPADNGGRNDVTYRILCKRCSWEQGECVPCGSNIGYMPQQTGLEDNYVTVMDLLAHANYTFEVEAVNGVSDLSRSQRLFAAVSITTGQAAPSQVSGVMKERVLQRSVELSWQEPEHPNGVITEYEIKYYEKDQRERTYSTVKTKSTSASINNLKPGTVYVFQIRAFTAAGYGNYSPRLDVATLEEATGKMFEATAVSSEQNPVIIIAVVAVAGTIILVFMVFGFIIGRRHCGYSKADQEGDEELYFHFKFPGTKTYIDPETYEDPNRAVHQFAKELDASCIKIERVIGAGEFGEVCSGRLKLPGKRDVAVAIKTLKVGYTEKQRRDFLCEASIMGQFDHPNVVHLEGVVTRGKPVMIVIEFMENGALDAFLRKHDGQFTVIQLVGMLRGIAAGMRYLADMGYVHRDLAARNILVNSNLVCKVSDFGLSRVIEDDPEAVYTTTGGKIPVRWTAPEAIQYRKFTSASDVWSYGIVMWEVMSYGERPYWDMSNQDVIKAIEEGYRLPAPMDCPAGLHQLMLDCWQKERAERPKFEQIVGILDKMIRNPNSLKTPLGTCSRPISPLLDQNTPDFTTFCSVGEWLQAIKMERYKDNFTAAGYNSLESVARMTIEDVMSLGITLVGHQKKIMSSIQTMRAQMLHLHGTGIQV
Experiment [5] has the same target. Conditions: at 10 µM.
The target of experiment [6] is T2, Ephrin type-A receptor 8 (Homo sapiens) (UniProt P29322).
T2 sequence (whole entry): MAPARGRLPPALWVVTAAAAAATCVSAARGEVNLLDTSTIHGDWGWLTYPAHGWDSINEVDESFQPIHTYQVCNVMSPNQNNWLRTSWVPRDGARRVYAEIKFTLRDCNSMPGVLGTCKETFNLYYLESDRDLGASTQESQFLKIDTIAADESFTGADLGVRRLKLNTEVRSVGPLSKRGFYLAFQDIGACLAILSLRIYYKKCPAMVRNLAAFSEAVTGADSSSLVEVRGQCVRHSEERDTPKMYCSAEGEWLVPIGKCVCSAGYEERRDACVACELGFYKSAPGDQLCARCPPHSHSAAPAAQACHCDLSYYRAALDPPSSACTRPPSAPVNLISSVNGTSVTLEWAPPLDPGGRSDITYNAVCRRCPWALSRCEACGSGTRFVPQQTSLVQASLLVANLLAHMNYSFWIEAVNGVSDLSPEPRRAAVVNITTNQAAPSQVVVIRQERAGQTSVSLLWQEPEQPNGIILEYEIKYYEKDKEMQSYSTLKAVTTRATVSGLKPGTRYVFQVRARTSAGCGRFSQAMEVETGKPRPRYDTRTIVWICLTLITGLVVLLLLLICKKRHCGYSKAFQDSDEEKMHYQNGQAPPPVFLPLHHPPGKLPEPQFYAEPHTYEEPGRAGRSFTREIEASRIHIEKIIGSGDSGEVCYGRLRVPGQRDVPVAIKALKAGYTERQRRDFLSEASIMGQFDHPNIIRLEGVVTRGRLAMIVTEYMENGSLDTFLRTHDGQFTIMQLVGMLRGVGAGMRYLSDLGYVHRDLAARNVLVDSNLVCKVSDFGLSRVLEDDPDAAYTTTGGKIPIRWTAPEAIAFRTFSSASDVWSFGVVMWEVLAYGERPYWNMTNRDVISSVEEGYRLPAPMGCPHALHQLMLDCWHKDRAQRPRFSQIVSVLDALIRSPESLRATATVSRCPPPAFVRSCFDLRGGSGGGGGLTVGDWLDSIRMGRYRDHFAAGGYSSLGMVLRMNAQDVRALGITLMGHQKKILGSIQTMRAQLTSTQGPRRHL
Conditions: at 1 µM.

Experiment [7] has as its target T2, Ephrin type-A receptor 8 (Homo sapiens). Conditions: at 10 µM.
For experiment [8], the target named is Ephrin type-A receptor 4 (Homo sapiens) (UniProt P54764). Conditions: at 1 µM.
Chain of Ephrin type-A receptor 4 (Homo sapiens) (P54764 whole entry): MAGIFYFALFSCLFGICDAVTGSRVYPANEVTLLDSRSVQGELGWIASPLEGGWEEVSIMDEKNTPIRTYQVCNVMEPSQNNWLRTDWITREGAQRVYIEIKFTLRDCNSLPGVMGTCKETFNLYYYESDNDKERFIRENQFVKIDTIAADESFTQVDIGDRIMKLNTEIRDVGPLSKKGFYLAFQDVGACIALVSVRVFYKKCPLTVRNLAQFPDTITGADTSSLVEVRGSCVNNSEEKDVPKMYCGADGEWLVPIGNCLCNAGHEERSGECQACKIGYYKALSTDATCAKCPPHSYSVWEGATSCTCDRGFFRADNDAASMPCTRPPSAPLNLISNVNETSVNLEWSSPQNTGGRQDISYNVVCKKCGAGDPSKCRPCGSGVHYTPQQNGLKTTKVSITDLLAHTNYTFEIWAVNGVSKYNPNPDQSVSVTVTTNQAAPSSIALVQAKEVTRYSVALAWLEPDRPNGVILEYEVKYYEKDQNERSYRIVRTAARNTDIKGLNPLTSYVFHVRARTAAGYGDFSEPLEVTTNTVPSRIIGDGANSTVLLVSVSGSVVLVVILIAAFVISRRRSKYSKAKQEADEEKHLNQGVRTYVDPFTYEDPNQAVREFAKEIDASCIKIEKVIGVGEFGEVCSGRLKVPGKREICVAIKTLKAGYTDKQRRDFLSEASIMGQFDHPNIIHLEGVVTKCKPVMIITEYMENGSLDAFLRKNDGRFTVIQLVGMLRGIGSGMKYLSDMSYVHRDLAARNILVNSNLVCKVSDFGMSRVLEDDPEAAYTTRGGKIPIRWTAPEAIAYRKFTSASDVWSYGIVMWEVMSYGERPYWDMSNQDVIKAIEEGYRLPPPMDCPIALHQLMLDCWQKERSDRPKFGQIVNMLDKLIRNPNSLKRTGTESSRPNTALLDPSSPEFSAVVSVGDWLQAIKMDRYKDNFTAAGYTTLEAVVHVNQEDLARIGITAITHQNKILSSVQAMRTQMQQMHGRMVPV
The target is the same in experiment [9]. Conditions: at 10 µM.
Experiment [10] has as its target T3, Ephrin type-B receptor 1 (Homo sapiens) (UniProt P54762).
T3 sequence (whole entry): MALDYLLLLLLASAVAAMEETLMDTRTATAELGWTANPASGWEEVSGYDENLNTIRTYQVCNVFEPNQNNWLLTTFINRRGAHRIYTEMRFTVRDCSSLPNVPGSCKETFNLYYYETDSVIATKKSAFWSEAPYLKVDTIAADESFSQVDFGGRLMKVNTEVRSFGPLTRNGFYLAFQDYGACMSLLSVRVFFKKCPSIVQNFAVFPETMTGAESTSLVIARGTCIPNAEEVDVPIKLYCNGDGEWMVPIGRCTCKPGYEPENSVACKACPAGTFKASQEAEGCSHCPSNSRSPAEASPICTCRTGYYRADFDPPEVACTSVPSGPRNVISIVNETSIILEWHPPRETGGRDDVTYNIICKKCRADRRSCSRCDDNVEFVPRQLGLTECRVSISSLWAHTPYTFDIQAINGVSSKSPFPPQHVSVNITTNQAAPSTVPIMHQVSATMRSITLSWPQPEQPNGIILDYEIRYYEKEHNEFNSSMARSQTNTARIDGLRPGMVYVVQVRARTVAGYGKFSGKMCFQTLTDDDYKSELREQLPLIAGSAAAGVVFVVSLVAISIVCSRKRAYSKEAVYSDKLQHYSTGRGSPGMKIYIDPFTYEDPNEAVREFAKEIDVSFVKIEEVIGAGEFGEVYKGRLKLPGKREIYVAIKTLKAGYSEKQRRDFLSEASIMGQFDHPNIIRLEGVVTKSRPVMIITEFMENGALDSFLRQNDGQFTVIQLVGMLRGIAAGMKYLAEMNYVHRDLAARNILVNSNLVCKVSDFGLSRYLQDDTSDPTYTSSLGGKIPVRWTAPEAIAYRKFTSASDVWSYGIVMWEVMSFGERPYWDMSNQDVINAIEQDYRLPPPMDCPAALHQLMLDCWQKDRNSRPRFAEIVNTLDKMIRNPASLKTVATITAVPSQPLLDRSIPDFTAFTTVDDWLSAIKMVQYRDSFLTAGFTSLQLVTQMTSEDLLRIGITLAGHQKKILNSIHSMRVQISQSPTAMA
The following applies: at 1 µM.

For the compound `O=C1C(Cl)=C(N2C(=O)CCC2=O)C(=O)c2ccccc21`, the residual activity is 89% in [1]; 119% in experiment [2]; 96% in experiment [3]; 99% in [4]; 92% in experiment [5]; 96% in experiment [6]. Besides, the residual activity in experiment [7] is 92%.
For the compound `O=C(CCCc1ccc(-c2ccccc2F)cc1)Nc1ccc(O)cc1`, the residual activity in experiment [1] amounted to 111%; in [8] it was 108%; in [9] it was 96%; in experiment [2], 111%; in [3], 106%; in experiment [4], 102%. The residual activity in [5] was 104%; in experiment [6] it was 103%; in [7], 94%.
As for `CC(C)(C)n1nc(Cc2cccc3ccccc23)c2c(N)ncnc21`, the residual activity amounted to 8% in experiment [1]; 47% in experiment [8]; 5% in experiment [9]; 21% in experiment [2]; 5% in experiment [3]; 89% in [4]. Besides, the residual activity stood at 33% in experiment [5], 33% in experiment [6], 6% in [7] and 13% in [10].
Take `O=C(O)/C=C/c1cc(Br)c(Br)c(Br)c1Br`: the residual activity was determined as 79% in experiment [1]; 109% in experiment [4]; 92% in experiment [5]; 100% in experiment [6]; 99% in experiment [7]; 101% in experiment [10].
Regarding `CC(C)[C@H](CO)Nc1nc(Nc2cc(N)cc(Cl)c2)c2ncn(C(C)C)c2n1`, the residual activity is 52% in [1]; 63% in experiment [9]; 86% in [2]; 23% in experiment [3]; 93% in experiment [6]; 59% in experiment [7].
Take `COc1ccc(COc2ccc(Cc3cnc(N)nc3N)cc2OC)cc1`: the results for the residual activity in experiment [1], in [2] and in experiment [7] were 78%, 111% and 110%, respectively.
Consider `CC(C)c1nn(-c2c(Cl)cccc2Cl)c2nc(Cc3ccc(OCCO)cc3)[nH]c(=O)c12`, for which the residual activity in experiment [1] was 85%; in experiment [8] it was 121%; in experiment [2] it was 106%; in experiment [3], 106%; in experiment [4], 97%; in experiment [5], 88%. In addition, the residual activity in experiment [6] came out at 94%; in [7], 89%; in [10] it was 90%.
For `O=C1Cc2c([nH]c3ccc([N+](=O)[O-])cc23)-c2ccccc2N1`, the residual activity in experiment [8] and in experiment [9] was 105% throughout.
In the case of `COc1ccc(CNC(=O)Nc2ncc([N+](=O)[O-])s2)cc1`, the residual activity turned out to be 100% in experiment [8]; 102% in [9]; 114% in [2]; 102% in experiment [3]; 80% in experiment [5]; 111% in experiment [10].
For the compound `O=C1NC(=O)C(c2cn(CCCO)c3ncccc23)=C1c1cnccn1`, the residual activity in [1] was found to be 92%; in [6] it was 99%; in [7] it was 94%.
`O=C1NC(=O)C(c2cn(CCCn3ccnc3)c3ccccc23)=C1Nc1ccccc1`: the results for the residual activity in [2] and in experiment [3] were 125% and 109%, respectively.
`c1ccc(-c2cnc(Nc3ccc(OCCN4CCCC4)cc3)s2)cc1`: the residual activity in [1] came to 69%; in experiment [4] it was 104%; in experiment [5] it was 76%; in experiment [10], 104%.
Take `O=C(c1cc2cc(O)ccc2[nH]1)c1cc2cc(O)ccc2[nH]1`: the residual activity in experiment [2] was 78%; in [3] it was 32%; in experiment [4], 83%; in [5], 66%; in [7], 73%.
For `O=C(c1ccccc1)c1ccc(N2CCOCC2)cc1O`, the residual activity in experiment [2] was 118%; in experiment [4] it was 79%; in [5] it was 86%; in experiment [10], 96%.
On to `NC(=O)c1ccc(-c2nc(-c3ccc4c(c3)OCCO4)c(-c3ccccn3)[nH]2)cc1`, for which the residual activity came out at 94% in experiment [1] and 93% in experiment [10].
`O=c1cc(N2CCOCC2)oc2c(-c3ccccc3)cccc12`: the residual activity turned out to be 77% in [1] and 79% in experiment [5].
